# Measured values as given in PubChem BioAssay.
# Active and inactive are the calls of the source. Unless noted, no rule for the calls is given here.
# Key:
# [1] = growth inhibition, single agent or in combination, cell-based, chromothripsis tumors, cisplatin or BGB combos (AID 1671449; in the data active = inhibition above about 80%;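 also: cells exposed for 96 hours; 0% = vehicle DMSO and 100% = killing by high DMSO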); settings: LFS_MB_P medulloblastoma cells
# [2] = growth inhibition, single agent and combos, cell-based, chromothripsis tumors, cisplatin or BGB combos (AID 1671450; in the data active = inhibition above about 80%;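 also: cells exposed to compound for four days; 0% = vehicle DMSO and 100% = cell killing by high DMSO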); settings: HDN33 neuroblastoma cells, stronger effect = higher value
# [3] = growth inhibition, single agents and combos, ICB984, cell-based, cisplatin or BGB combos, synergistic combos for chromothripsis tumors (AID 1671451); settings: ICB984 medulloblastoma cells, drug combinations, stronger effect = higher value;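 also: cells exposed for 96 hours before readout; 0% = vehicle DMSO and 100% = killing by high DMSO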
# [4] = growth inhibition, single agents and combos, LFS_MB_1R, cell-based, cisplatin or BGB combos, synergistic combos for chromothripsis tumors (AID 1671452; in the data active = inhibition above about 80%;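 also: cells exposed for 96 hours before readout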); settings: LFS_MB_1R medulloblastoma cells, stronger effect = higher value
# [5] = growth inhibition, single agents and combos, HTB85, cell-based, BGB or cisplatin IC20 combos, synergistic combos for chromothripsis tumors (AID 1671453; in the data active = inhibition above about 80%;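 also: cells exposed for 96 hours before readout; 0% = vehicle DMSO and 100% = high DMSO killing control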); settings: HTB85 osteosarcoma cells, drug combinations, stronger effect = higher value
# [6] = growth inhibition, single agents and combos, CRL2098, cell-based, BGB or cisplatin IC20 combos, synergistic combos for chromothripsis tumors (AID 1671454; in the data active = inhibition above about 80%;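 also: cells exposed for 96 h before readout; 0% = vehicle DMSO and 100% = killing by high DMSO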); settings: CRL2098 osteosarcoma cells, drug combinations, stronger effect = higher value
# [7] = growth inhibition, single agents and combos, HD-MB03, cell-based, BGB or cisplatin IC20 combos, synergistic combos for chromothripsis tumors (AID 1671455; in the data active = inhibition above about 83%;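 also: 0% = vehicle DMSO and 100% = high DMSO as cytotoxic control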); settings: HD-MB03 medulloblastoma cells, stronger effect = higher value
# [8] = growth inhibition, single agents and combos, UWB1.289, cell-based, BGB or cisplatin combos, synergistic combos for chromothripsis tumors (AID 1671456; in the data active = inhibition above about 80%;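 also: cells exposed to compound for four days; 0% = vehicle DMSO and 100% = killing by high DMSO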); settings: UWB1.289 ovarian carcinoma cells, stronger effect = higher value
# [9] = growth inhibition, single agents and combos, LFS_MB_2R, cell-based, cisplatin combos, synergistic combos for chromothripsis tumors (AID 1671457; in the data active = inhibition above about 80%;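 also: cells exposed to compound for four days before readout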); settings: LFS_MB_2R medulloblastoma cells, stronger effect = higher value
# [10] = growth inhibition, MDA-MB-436, cell-based, BGB or cisplatin combos, synergistic combos for chromothripsis tumors (AID 1671458); settings: MDA-MB-436 breast carcinoma growth inhibition, drug combinations, stronger effect = higher value;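 also: cells exposed for 96 hours; 0% = vehicle DMSO and 100% = killing by high DMSO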
# [11] = UWB1.289_BRCA1 ovarian cancer growth, cell-based, BGB or cisplatin combinations (AID 1671459; in the data active = inhibition above about 80%); settings: UWB1.289 BRCA1 ovarian carcinoma, drug combinations, stronger effect = higher value
# [12] = drug combination toxicity in non-malignant astrocytes – cell-based, BGB or cisplatin IC20 combos, cytotoxicity control for chromothriptic childhood tumor combination screen (AID 1671460; in the data active = inhibition above about 80%;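 also: cells exposed to compounds for 96 hours before viability readout; 0% = vehicle and 100% = killing control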); settings: Human astrocytes, viability inhibition, drug combinations, at 0.5 µM, stronger effect = higher value
# [13] = BT084 cell growth, single and combined drugs, ICGC_MB145, cisplatin and BGB IC40 combos (AID 1671461; in the data active = inhibition above about 80%;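 also: cells exposed to drugs for 96 hours; 0% = vehicle DMSO and 100% = high DMSO full killing control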); settings: BT084 medulloblastoma cells, drug combinations, stronger effect = higher value
# [14] = RCMB18 cell growth, single agent and combined, cisplatin and BGB IC40 combos (AID 1671462; in the data active = inhibition above about 80%;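 also: cells exposed to compound for four days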); settings: RCMB18 medulloblastoma cells, stronger effect = higher value
# [15] = CRL1545 cell growth, single agent and combined, cisplatin and BGB IC20 combos (AID 1671464; in the data active = inhibition above about 80%;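 also: cells exposed to compound for 96 hours before readout; 0% = vehicle DMSO and 100% = high DMSO killing control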); settings: CRL1545 osteosarcoma cells, stronger effect = higher value
# [16] = antimalarial activity against Dd2 strain (AID 2302;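 active = growth inhibition above 50% at the single 2 µM test dose, taken to imply half-maximal potency below 2 µM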;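 also: 0% = DMSO untreated growth and 100% = chloroquine plus artemisinin killed control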); settings: P. falciparum Dd2 in RBCs, LDH growth readout, 72 h; at 2 µM; stronger effect = higher value
# [17] = human hepatoma cell viability loss – ATP luminescence, cytotoxicity control for P. falciparum antimalarial project, primary screen (AID 2303;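 active = inhibition above 50%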;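 also: 0% = DMSO wells and 100% = digitonin-killed cells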); settings: HepG2 viability, 24-48 h, at 10 µM, stronger effect = higher value
# [18] = target: L-lactate dehydrogenase (Plasmodium falciparum (isolate CDC / Honduras)) (UniProt Q27743); test: PfLDH activity inhibition – cell lysate, 3D7 strain, counter-screen for P. falciparum growth inhibition project (AID 2304);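 also: 0% = vehicle and 100% = reference inhibitor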; settings: P. falciparum 3D7 crude extract, LDH APAD/NBT absorbance; at 2 µM; stronger effect = higher value
# L-lactate dehydrogenase (Plasmodium falciparum (isolate CDC / Honduras)), sequence (Q27743 whole entry, looked up): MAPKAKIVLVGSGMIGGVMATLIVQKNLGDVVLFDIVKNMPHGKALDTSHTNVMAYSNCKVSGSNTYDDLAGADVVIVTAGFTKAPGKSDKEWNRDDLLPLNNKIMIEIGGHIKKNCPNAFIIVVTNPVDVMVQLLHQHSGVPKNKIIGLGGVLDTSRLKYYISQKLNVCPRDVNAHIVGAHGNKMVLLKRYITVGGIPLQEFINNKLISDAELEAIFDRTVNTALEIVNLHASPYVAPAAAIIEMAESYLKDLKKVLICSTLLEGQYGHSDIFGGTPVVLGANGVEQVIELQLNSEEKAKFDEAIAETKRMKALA
# [19] = inhibition of 3D7 malaria parasite growth – strain 3D7 (AID 2306);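 also: 0% = DMSO wells and 100% = chloroquine plus artemisinin control wells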; settings: P. falciparum 3D7 erythrocytic growth, LDH absorbance, 72 h; at 2 µM; stronger effect = higher value
# [20] = measured here: combination with BGB IC40, at 0.05 µM
# [21] = measured here: with BGB IC20 combination, at 0.5 µM
# [22] = measured here: with cisplatin IC20 combination, at 0.5 µM
# [23] = measured here: combination with cisplatin, at 0.5 µM
# [24] = measured here: combination with cisplatin, at 5 µM
smiles,measurement,setting,value
CCC1(O)C(=O)OCc2c1cc1n(c2=O)Cc2cc3cc(O)ccc3nc2-1 (stereo unspecified),inhibition,"[1]; at 0.5 µM, stronger effect = higher value",-23.8% (inactive)
same,inhibition,"[1]; measured here: combination with BGB IC20, at 0.005 µM",-39%
same,inhibition,"[1]; measured here: combination with BGB IC40, at 0.005 µM",-64.3%
same,inhibition,[1]; [20],-39.2%
same,inhibition,"[1]; measured here: combination with cisplatin, at 0.5 µM, stronger effect = higher value",-28.8%
same,inhibition,"[1]; measured here: combination with cisplatin, at 5 µM, stronger effect = higher value",80.4%
same,inhibition,"[2]; BGB combo, at 5 µM",96.2%
same,inhibition,[2]; at 0.5 µM,75% (inactive)
same,inhibition,"[2]; cisplatin combo, at 5 µM",94.5%
same,inhibition,[2]; [21],83.6%
same,inhibition,[2]; [22],67.2%
same,inhibition,"[2]; single agent, at 5 µM",96%
same,inhibition,"[3]; BGB IC20 combo, at 0.005 µM",-7.43%
same,inhibition,"[3]; BGB IC40 combo, at 0.005 µM",-6.67%
same,inhibition,"[3]; BGB IC40 combo, at 0.05 µM",96.1%
same,inhibition,[3]; at 0.5 µM,-15.7% (inactive)
same,inhibition,"[3]; cisplatin combo, at 0.05 µM",96.4%
same,inhibition,"[3]; cisplatin combo, at 0.5 µM",-28.1%
same,inhibition,"[3]; cisplatin combo, at 5 µM",-59%
same,inhibition,"[3]; measured here: 5 uM single agent, at 5 µM",-24.3%
same,inhibition,[4]; at 0.5 µM,46% (inactive)
same,inhibition,[4]; [20],-11.8%
same,inhibition,[4]; [23],91.8%
same,inhibition,[4]; [24],84.6%
same,inhibition,[5]; at 0.5 µM,98% (active)
same,inhibition,"[5]; measured here: with BGB IC20, at 0.5 µM",97.4%
same,inhibition,"[5]; measured here: with BGB IC20, at 5 µM",98%
same,inhibition,"[5]; measured here: with cisplatin IC20, at 0.5 µM",97.8%
same,inhibition,"[5]; measured here: with cisplatin IC20, at 5 µM",99.5%
same,inhibition,"[5]; single agent, at 5 µM",99.6%
same,inhibition,[6]; at 0.5 µM,43.5% (inactive)
same,inhibition,"[6]; measured here: combination with BGB at IC20, at 0.5 µM",62.2%
same,inhibition,"[6]; measured here: combination with cisplatin at IC20, at 0.5 µM",19%
same,inhibition,[7]; at 0.5 µM,98.3% (active)
same,inhibition,"[7]; measured here: combo with BGB at IC20, at 0.5 µM",98%
same,inhibition,"[7]; measured here: combo with cisplatin at IC20, at 0.5 µM",98.2%
same,inhibition,[8]; at 0.5 µM,83.6% (active)
same,inhibition,"[8]; measured here: inhibition with BGB combination, at 0.05 µM",5.35%
same,inhibition,"[8]; measured here: inhibition with cisplatin combination, at 0.05 µM",7.19%
same,inhibition,[9]; at 0.5 µM,-2.53% (inactive)
same,inhibition,[9]; [23],28.3%
same,inhibition,[9]; [24],65.3%
same,inhibition,[10]; at 0.5 µM,65.8% (inactive)
same,inhibition,"[10]; measured here: BGB combination, at 0.5 µM",59%
same,inhibition,"[10]; measured here: BGB combination, at 5 µM",70.2%
same,inhibition,"[10]; measured here: cisplatin combination, at 0.5 µM",63.8%
same,inhibition,"[10]; measured here: cisplatin combination, at 5 µM",80.3%
same,inhibition,"[11]; BGB combination, concentration series, at 5 µM",95.1%
same,inhibition,[11]; at 0.5 µM,89% (active)
same,inhibition,"[11]; cisplatin combination, concentration series, at 5 µM",102%
same,inhibition,[12],73.4% (inactive)
same,inhibition,[12]; measured here: combo with BGB IC20,82.6%
same,inhibition,[12]; measured here: combo with cisplatin IC20,57.6%
same,inhibition,[13]; at 0.5 µM,1.31% (inactive)
same,inhibition,"[13]; cisplatin combination, at 0.5 µM",54.4%
same,inhibition,"[13]; cisplatin combination, at 5 µM",-68.1%
same,inhibition,"[13]; measured here: BGB IC40 combination 0.05 uM, at 0.05 µM",-44.1%
same,inhibition,"[13]; single agent, at 5 µM",-0.722%
same,inhibition,[14]; at 0.5 µM,24% (inactive)
same,inhibition,"[14]; cisplatin combo, at 5 µM",79.3%
same,inhibition,"[14]; measured here: BGB IC40 combination, at 0.05 µM",-9.73%
same,inhibition,[14]; [23],24.7%
same,inhibition,"[14]; single agent, at 5 µM",49.8%
same,inhibition,[15]; at 0.5 µM,74.6% (inactive)
same,inhibition,[15]; [21],87.6%
same,inhibition,[15]; [22],67.5%
same,inhibition,"[15]; single agent, at 0.05 µM",14.1%
same,inhibition,"[15]; single agent, at 5 µM",99.4%
CC[C@@H]([C@@H](CC(C)C)C(=O)N[C@@H](CCCCNC(=O)OCc1ccccc1)C(=O)Nc1ccccn1)N(O)C=O,growth inhibition,[16],99% (active)
same,inhibition,[17],-7% (inactive)
same,inhibition,[18],-8% (inactive)
same,growth inhibition,[19],98% (active)
CC(=NO)C1=C(O)C(c2ccccc2)N(c2ccccc2)C1=O (stereo unspecified),growth inhibition,[16],23% (inactive)
same,inhibition,[17],12% (inactive)
same,inhibition,[18],-1% (inactive)
same,growth inhibition,[19],99% (active)
N=C(N)c1ccc(C=Cc2ccc(C(=N)N)cc2O)cc1,growth inhibition,[16],80% (active)
same,inhibition,[17],10% (inactive)
same,inhibition,[18],4% (inactive)
same,growth inhibition,[19],92% (active)
ON=C1CCc2cc(-c3nc(-c4ccc(OCCN5CCCCC5)cc4)[nH]c3-c3ccncc3)ccc21,growth inhibition,[16],54% (active)
same,inhibition,[17],73% (active)
same,inhibition,[18],3% (inactive)
same,growth inhibition,[19],99% (active)
O=[N+]([O-])c1ccc(C=NO)nc1,growth inhibition,[16],98% (active)
same,inhibition,[17],80% (active)
same,inhibition,[18],2% (inactive)
same,growth inhibition,[19],80% (active)
CCC[C@@H]([C@@H](CC(C)C)C(=O)N[C@@H](CCCCNC(=O)OCc1ccccc1)C(=O)Nc1ncccn1)N(O)C=O,growth inhibition,[16],98% (active)
same,inhibition,[17],3% (inactive)
same,inhibition,[18],4% (inactive)
same,growth inhibition,[19],100% (active)
COc1cc(-c2nc(-c3ccc4c(c3)CCC4=NO)c(-c3ccncc3)[nH]2)ccc1OCCN1CCCCC1,growth inhibition,[16],80% (active)
same,inhibition,[17],75% (active)
same,inhibition,[18],1% (inactive)
same,growth inhibition,[19],101% (active)
CN(C)C[C@H](O)[C@@H](c1ccccc1)c1ccc(Cl)cc1,growth inhibition,[16],4% (inactive)
same,inhibition,[17],4% (inactive)
same,inhibition,[18],2% (inactive)
same,growth inhibition,[19],99% (active)
CCOc1cc(C=NNc2nc(C)cc(-n3nc(C)cc3C)n2)ccc1O,growth inhibition,[16],52% (active)
same,inhibition,[17],46% (inactive)
same,inhibition,[18],2% (inactive)
same,growth inhibition,[19],93% (active)
COc1ccc(Nc2nc(NN=Cc3cc(Cl)ccc3O)nc(Nc3ccccc3)n2)cc1,growth inhibition,[16],10% (inactive)
same,inhibition,[17],55% (active)
same,inhibition,[18],0% (inactive)
same,growth inhibition,[19],100% (active)
COc1ccc(Nc2nc(NN=Cc3cc(Br)ccc3O)nc(Nc3ccc([N+](=O)[O-])cc3)n2)cc1,growth inhibition,[16],37% (inactive)
same,inhibition,[17],27% (inactive)
same,inhibition,[18],7% (inactive)
same,growth inhibition,[19],97% (active)
Cc1cc(C)c2c(c1)C(=NO)CCN2,growth inhibition,[16],2% (inactive)
same,inhibition,[17],2% (inactive)
same,inhibition,[18],7% (inactive)
same,growth inhibition,[19],94% (active)
CCn1c(C=Cc2cc(Br)ccc2O)nc2ccccc2c1=O,growth inhibition,[16],95% (active)
same,inhibition,[17],6% (inactive)
same,inhibition,[18],-5% (inactive)
same,growth inhibition,[19],95% (active)
CCC[C@@H](C(=O)NCCc1cccc(OC)c1)N1C(=O)c2c(ccc(OC)c2OC)C1C(=O)Nc1c(C)cccc1C (stereo partly specified),growth inhibition,[16],32% (inactive)
same,inhibition,[17],6% (inactive)
same,inhibition,[18],3% (inactive)
same,growth inhibition,[19],94% (active)
C[C@@H]([C@@H](CCCc1ccc(Cl)cc1)C(=O)N[C@H](C(=O)Nc1cccnc1)C(C)(C)C)N(O)C=O,growth inhibition,[16],99% (active)
same,inhibition,[17],7% (inactive)
same,inhibition,[18],1% (inactive)
same,growth inhibition,[19],100% (active)
CCCC[C@@H](C(=O)NCc1ccccc1C(F)(F)F)N1C(=O)CCC1C(=O)Nc1ccc([N+](=O)[O-])cc1 (stereo partly specified),growth inhibition,[16],2% (inactive)
same,inhibition,[17],7% (inactive)
same,inhibition,[18],0% (inactive)
same,growth inhibition,[19],94% (active)
C=CC[C@H](C[C@H](O)[C@H](Cc1ccccc1)NC(=O)c1ccc(-n2cccn2)cc1)C(=O)NC1CCCCC1,growth inhibition,[16],0% (inactive)
same,inhibition,[17],1% (inactive)
same,inhibition,[18],1% (inactive)
same,growth inhibition,[19],96% (active)
